KCNQ2 enhance: enhances the rat KCNQ2 potassium channel | O88943 | CHO-K1 KCNQ2, FluxOR thallium flux fluorescence; hits give high values | B-score at 10 µM | 0.54% of 310,000 active | AID 2239;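 active means fluorescence ratio B-score at least 3 SD of library B-scores, with initial fluorescence B-score within 3 of them, cut at about 5.3 in these data; same plate scores as AID 2156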;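 further: B-score of peak minus minimum over baseline fluorescence ratio after K+ and Tl+ stimulus; positive B-score means potentiation of KCNQ2 with more thallium influx and brighter signal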
Target sequence (O88943 whole entry, looked up): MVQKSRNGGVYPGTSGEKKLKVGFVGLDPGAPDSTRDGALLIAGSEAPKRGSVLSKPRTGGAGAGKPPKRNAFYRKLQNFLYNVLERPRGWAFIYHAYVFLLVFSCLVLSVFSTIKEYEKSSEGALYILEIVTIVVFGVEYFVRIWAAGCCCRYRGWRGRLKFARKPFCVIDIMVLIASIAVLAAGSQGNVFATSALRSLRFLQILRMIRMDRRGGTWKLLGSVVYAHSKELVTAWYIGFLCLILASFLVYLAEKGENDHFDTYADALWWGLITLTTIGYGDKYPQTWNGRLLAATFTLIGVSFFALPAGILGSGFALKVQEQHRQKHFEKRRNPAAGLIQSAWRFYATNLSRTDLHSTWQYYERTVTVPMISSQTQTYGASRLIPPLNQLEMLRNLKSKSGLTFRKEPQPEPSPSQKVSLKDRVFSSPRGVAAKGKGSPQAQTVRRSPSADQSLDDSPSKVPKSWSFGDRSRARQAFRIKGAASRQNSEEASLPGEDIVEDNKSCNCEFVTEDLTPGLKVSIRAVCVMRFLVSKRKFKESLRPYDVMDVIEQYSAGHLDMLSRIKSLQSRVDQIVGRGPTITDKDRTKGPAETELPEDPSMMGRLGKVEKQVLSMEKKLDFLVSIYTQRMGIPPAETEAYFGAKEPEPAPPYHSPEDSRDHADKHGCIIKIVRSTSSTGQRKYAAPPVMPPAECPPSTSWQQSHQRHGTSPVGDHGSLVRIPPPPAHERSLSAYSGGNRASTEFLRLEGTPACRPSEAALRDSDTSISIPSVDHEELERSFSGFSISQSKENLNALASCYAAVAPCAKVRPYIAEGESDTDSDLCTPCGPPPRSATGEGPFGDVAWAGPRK
KCNQ2 block: inhibitors of rat KCNQ2 potassium channel; B-score at 10 µM; CHO-K1 KCNQ2, FluxOR thallium flux, 20 min; hits give low values; O88943; AID 2156; 1.1% of 310,000 active;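 active means fluorescence ratio B-score at most minus 3 library SDs, with starting brightness B-score within 2 library SDs, cut at about -5.5 in these data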
An asterisk follows results filed as active; i = inactive; x = no result shown. Rows were chosen to be rich in hits. Some 1.6% of all compounds tested hit in one or more screens of this group.

SMILES	KCNQ2 enhance	KCNQ2 block
COc1ccc(-c2cc(C(=O)N(C)CCc3ccc(OC)c(OC)c3)c3ccccc3n2)cc1	-5.6	-5.6*
CCOc1ccccc1-c1ccc(C(=O)NCc2ccccc2)o1	-5.8	-5.8*
COc1cccc(-n2c(SCC(=O)Nc3sc4c(c3C(N)=O)CCC4)nc3ccccc3c2=O)c1	-6.1	-6.1*
CCc1cc2cc(C)cc(C)c2[nH]c1=S	0.15	i
O=C(NCC(c1ccco1)N1CCc2ccccc2C1)c1ccccc1Br (centres undefined)	x	i
O=C(C[n+]1cc(Br)cc2ccccc21)c1ccc(Cl)cc1	-7.5	-7.5*
Cc1ccc(-c2nnc(SCc3ccc(C#N)cc3)n2Cc2ccco2)cc1	x	i
CCOC(=O)COc1c(OC)cc(Cl)cc1C1Nc2ccccc2C(=O)N1c1ccccc1 (centres undefined)	-5.6	-5.6*
COc1ccccc1OCC(=O)Nc1cccc(N(C)S(C)(=O)=O)c1	x	i
Cc1cc(NC(=O)c2cn(C3CCCCC3)c(=O)c3c2c2ccccc2n3C)no1	-5.8	-5.8*
O=C(N/N=C/c1cccc([N+](=O)[O-])c1O)c1cccs1	6*	i
COc1ccc2oc(C(=O)N(Cc3ccco3)Cc3cccs3)c(C)c2c1	-5.8	-5.8*
COc1ccccc1OCC(=O)N/N=C1\CCCCc2ccccc21	-7.1	-7.1*
COc1cc(C(=O)NC2CC(C)(C)CC(C)(C)C2)ccc1OC1CCN(C(C)=O)CC1	x	i
Cc1[nH]c2ccc(C(=O)N3CCCC3)cc2c1C	0.04	i
Cc1ccc(NC(=O)C2CCCN2C(=O)OC(C)(C)C)cc1C (centres undefined)	x	i
COc1ccc(Cn2c(=O)[nH]c3cc(C(=O)N4CCN(Cc5ccccc5)CC4)ccc3c2=O)cc1	x	i
COc1ccccc1C1=NNC(=Nc2cccc(S(=O)(=O)N(C)C)c2)SC1	x	i
O=C(CSc1nc2ccccc2c(=O)n1Cc1ccco1)NCc1ccco1	1.1	i
c1cncc(-c2nc(N3CCCCCC3)c3ccccc3n2)c1	-7.4	-7.4*
C[C@@H]1C(=O)O[C@H]2[C@H](O)[C@@]34[C@H]5C[C@@H](C(C)(C)C)[C@]36[C@@H](OC(=O)[C@@H]6O)O[C@@]4(C(=O)O5)[C@@]12O	0.02	i
C/C=C/c1ccc(OCCCCOc2ccccc2C(C)=O)c(OC)c1	-7.5	-7.5*
COC(=O)c1cn(C(=O)c2cc(Br)ccc2Cl)c2ccccc12	-6.1	-6.1*
CCN(CC)CCNC(=O)C(=O)Nc1cc2c3c(c1)CCC(=O)N3CCC2	x	i
CCC(C(=O)Nc1cccnc1Cl)c1ccccc1 (centres undefined)	0.2	i
SMILES	KCNQ2 enhance	KCNQ2 block
CN1CCN(S(=O)(=O)c2cccc(C(=O)Nc3cc(C(F)(F)F)ccc3N3CCCCC3)c2)CC1	-7.3	-7.3*
O=C(NCc1cn2ccsc2n1)c1cccc(C(F)(F)F)c1	x	i
C=CCN(Cc1nc(-c2ccccc2)no1)C(=O)c1ccco1	x	i
CCn1c(SCC(=O)NC(C)c2ccccc2)nc2ccccc21 (centres undefined)	x	i
Cc1c(Cl)cccc1-n1c(SCC(=O)NCc2cccs2)nnc1-c1ccncc1	0.01	i
COc1ccc(CNCc2ccco2)cc1OCc1ccccc1	0.49	i
Nn1c(SC/C=C/c2ccccc2)nnc1-c1ccncc1	x	i
COc1ccccc1N(Cc1ccccc1)S(=O)(=O)c1cccc(C(=O)Nc2cccc(C)n2)c1	-6.4	-6.4*
O=S(=O)(NC1CCCCC1N1CCN(c2ccc(F)cc2)CC1)c1ccccc1 (centres undefined)	0.25	i
Cc1ccc(C(=O)N2c3ccccc3N(Cc3ccccc3)C(=O)C2(C)C)cc1	-5.6	-5.6*
OCCNCc1ccc(-c2ccccc2)cc1	1	i
O=C(Nn1c(SCc2ccccc2F)nc2ccsc2c1=O)c1ccccc1	-6.4	-6.4*
O=C(CN1C(=O)NC2(CCCC2)C1=O)Nc1cc(C(F)(F)F)ccc1N1CCCCC1	x	i
O=C(CSc1ccccc1)NCc1ccccc1	x	i
CCOC(=O)c1c(C)nc2c(c1-c1cc(OC)ccc1OC)C(=O)c1ccccc1-2	0.12	i
Cc1nc(Cc2nnc(SC(C)C(=O)Nc3cccc(C#N)c3)o2)cs1 (centres undefined)	1.6	i
COc1ccc(NC(=O)[C@H](Cc2c[nH]c3ccccc23)NC(=O)[C@@H]2Cc3ccccc3CN2)cc1	x	i
CC(=O)N1CC(C)Sc2ccc(S(=O)(=O)NCCc3cccc(C)c3)cc21 (centres undefined)	0.52	i
CC(C)OCC(O)CN1CCNCC1 (centres undefined)	0.02	i
O=[N+]([O-])c1ccc(N2CCC(=NOCc3ccc(Cl)cc3)CC2)cc1	-5.7	-5.7*
CCCN(/C=N/c1sc2c(c1C#N)CCCCC2)CCC	-7.9	-7.9*
COc1ccc2c(C)cc(SCC(=O)Nc3nsc(-c4ccc(C)cc4)n3)nc2c1	-6.3	-6.3*
Clc1ccccc1CN(Cc1ccccc1)C(c1cccs1)c1nnnn1C1CCCC1 (centres undefined)	-5.8	-5.8*
O=C(c1cc(Cl)nc2ccccc12)N1CCc2ccccc2C1	x	i
CCCC(C(=O)NC1CCCC1)N(Cc1ccccc1)C(=O)c1snc(C(N)=O)c1N (centres undefined)	0.05	i
SMILES	KCNQ2 enhance	KCNQ2 block
O=CN1c2ccccc2CSc2ccccc21	0.89	i
COc1ccccc1NC(=O)CCN1C(=O)c2ccccc2C1=O	0.89	i
COc1ccc(C(Nc2ccc(S(=O)(=O)NCC3CCCO3)cc2)C(=O)NC(C)(C)C)cc1OC (centres undefined)	x	i
COc1ccccc1CC(=O)NC1CCCCCC1	1.9	i
CCN(C(=O)CSc1ncnc2sc(C)c(C)c12)C1CCS(=O)(=O)C1 (centres undefined)	x	i
COc1cc(/C=N/NC(=O)c2c(-c3ccccc3)noc2C)ccc1O	x	i
Cc1ccc(O)c(CNc2nc3ccccc3n2C(C)C)c1	x	i
O=c1cc(-c2c(O)c3ccccc3n(Cc3ccccc3)c2=O)[nH][nH]1	-6.8	-6.8*
Cc1nc(NC(=O)c2cccc(Cl)c2)sc1C(=O)N1CCCCC1	-7.5	-7.5*
COc1ccc(C2c3c(oc4ccccc4c3=O)C(=O)N2CCCN2CCOCC2)cc1 (centres undefined)	x	i
CCN1CCN(c2oc(COc3ccc(Cl)cc3)nc2C#N)CC1	x	i
COc1cccc2c1cc1c(=O)n(CC(=O)N3CCCCCC3)nc(C)n12	-5.7	-5.7*
O=C(c1ccc(COc2ccc3c(c2)CCC3)o1)N1CCN(c2ccccc2)CC1	-8	-8*
CN(C)C(CNC(=O)CNC(=O)Cc1cccc2ccccc12)c1ccccc1 (centres undefined)	x	i
COC(=O)c1cccc(COC(=O)c2ccc(N(C)C)cc2)c1	-6.5	-6.5*
Cc1cc(C)c(OCCNCc2ccccc2)c(C)c1	x	i
COc1ccc(-c2cc(C(=O)N3CCN(c4ccccc4F)CC3)c3ccccc3n2)c(OC)c1	-8	-8*
CSc1ccccc1Nc1ncnc(N)n1	0.23	i

Screens: PubChem, Johns Hopkins Ion Channel Center
